What was measured:
Assay in all cases: log2 ratio of Biotin-Ahx-Ub-VS probe labelling (fragment/DMSO); higher = less target engagement (more negative = stronger competition), active = hit call of the paper (q ≤ 0.05, log2 ratio ≤ -1)
Conditions in all cases: compound concentration: 200 uM; treatment time: 3 h
USP9X = USP9X (UniProt Q93008)
Method in brief: (§1)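 HEK293T lysate (495 µg per sample, in Tris/CHAPS/IGEPAL buffer with protease inhibitors) was exposed in triplicate for 3 h to fragment at 200 µM or to vehicle, then to Biotin-Ahx-Ub-VS at 0.5 µM final for 1 h. Labelled DUBs were enriched on NeutrAvidin, digested with LysC and trypsin, and analysed by diaPASEF LC-MS/MS. Spectronaut label-free quantities were normalised to the global median, and values are average log2 ratios of fragment over vehicle from an unpaired t-test. Only proteins with ≥2 unique peptides were used.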

UniProt O00487 = target: UniProt O00487
Method in brief: as §1

UniProt O00507 = target: UniProt O00507
Method in brief: as §1

UniProt P51784 = target: UniProt P51784
Method in brief: as §1

UniProt Q5T2D3 = target: T1, UniProt Q5T2D3
T1 sequence (whole entry): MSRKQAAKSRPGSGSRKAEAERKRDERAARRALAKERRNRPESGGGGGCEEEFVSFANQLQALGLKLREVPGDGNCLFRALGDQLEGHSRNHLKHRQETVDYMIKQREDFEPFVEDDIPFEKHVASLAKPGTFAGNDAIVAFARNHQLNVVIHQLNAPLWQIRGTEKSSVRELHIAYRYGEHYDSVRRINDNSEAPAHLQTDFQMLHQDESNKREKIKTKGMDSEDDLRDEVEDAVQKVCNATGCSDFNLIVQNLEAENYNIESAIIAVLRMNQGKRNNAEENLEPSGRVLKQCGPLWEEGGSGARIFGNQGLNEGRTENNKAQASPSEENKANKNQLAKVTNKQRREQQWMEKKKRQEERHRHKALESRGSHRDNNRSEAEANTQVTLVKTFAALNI
Method in brief: as §1

UniProt Q8TE49 = target: T2, UniProt Q8TE49
T2 sequence (whole entry): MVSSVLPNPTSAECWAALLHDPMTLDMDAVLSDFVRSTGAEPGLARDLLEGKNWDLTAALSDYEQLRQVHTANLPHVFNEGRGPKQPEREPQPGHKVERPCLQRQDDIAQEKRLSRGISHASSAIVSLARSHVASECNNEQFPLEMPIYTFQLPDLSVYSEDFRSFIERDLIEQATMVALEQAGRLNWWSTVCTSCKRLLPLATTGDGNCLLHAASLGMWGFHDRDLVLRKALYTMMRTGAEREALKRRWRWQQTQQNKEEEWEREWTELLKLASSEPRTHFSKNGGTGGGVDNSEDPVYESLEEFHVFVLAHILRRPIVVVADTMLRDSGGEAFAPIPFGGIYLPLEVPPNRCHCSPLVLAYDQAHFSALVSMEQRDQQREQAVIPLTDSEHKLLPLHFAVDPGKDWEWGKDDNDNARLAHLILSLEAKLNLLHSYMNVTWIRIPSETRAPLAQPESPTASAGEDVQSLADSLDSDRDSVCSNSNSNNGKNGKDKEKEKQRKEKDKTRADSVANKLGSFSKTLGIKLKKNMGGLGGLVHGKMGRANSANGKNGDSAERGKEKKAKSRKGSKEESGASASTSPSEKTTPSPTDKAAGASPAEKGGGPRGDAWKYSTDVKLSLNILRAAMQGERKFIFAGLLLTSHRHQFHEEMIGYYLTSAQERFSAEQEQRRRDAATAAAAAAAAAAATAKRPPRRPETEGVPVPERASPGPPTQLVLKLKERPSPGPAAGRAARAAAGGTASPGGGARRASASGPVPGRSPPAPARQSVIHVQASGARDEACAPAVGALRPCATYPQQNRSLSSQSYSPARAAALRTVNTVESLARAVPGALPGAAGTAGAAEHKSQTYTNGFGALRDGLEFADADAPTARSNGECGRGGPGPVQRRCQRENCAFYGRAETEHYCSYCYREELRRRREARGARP
Method in brief: as §1

UniProt Q9P2H5 = target: T3, UniProt Q9P2H5
T3 sequence (whole entry): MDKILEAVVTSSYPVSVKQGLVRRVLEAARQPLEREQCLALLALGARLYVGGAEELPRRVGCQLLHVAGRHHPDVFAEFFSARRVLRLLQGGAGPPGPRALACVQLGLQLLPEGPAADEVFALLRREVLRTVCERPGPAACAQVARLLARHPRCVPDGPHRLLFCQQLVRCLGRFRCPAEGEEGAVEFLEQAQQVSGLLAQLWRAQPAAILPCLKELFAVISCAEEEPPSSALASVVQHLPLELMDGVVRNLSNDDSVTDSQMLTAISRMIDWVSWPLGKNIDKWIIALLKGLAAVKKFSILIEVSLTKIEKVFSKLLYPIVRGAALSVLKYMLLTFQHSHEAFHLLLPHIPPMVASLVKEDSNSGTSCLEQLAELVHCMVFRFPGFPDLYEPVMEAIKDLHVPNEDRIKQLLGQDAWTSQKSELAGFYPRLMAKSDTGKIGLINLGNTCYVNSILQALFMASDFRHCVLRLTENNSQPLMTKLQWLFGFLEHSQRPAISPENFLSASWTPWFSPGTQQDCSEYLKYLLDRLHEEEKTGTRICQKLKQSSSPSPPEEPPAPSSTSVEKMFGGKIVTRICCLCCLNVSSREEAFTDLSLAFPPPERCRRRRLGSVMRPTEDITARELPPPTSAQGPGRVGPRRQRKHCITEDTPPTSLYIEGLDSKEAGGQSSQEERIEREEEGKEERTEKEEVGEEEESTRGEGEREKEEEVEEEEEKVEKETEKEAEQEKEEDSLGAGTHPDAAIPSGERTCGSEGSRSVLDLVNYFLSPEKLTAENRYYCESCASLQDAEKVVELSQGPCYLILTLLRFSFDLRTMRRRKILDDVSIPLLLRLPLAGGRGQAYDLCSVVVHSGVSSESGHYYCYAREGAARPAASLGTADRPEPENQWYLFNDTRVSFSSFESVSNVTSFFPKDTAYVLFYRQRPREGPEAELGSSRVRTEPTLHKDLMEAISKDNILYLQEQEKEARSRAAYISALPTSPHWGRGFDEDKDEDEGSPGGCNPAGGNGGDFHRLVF
Method in brief: as §1

UniProt Q9UGI0 = target: T4, UniProt Q9UGI0
T4 sequence (whole entry): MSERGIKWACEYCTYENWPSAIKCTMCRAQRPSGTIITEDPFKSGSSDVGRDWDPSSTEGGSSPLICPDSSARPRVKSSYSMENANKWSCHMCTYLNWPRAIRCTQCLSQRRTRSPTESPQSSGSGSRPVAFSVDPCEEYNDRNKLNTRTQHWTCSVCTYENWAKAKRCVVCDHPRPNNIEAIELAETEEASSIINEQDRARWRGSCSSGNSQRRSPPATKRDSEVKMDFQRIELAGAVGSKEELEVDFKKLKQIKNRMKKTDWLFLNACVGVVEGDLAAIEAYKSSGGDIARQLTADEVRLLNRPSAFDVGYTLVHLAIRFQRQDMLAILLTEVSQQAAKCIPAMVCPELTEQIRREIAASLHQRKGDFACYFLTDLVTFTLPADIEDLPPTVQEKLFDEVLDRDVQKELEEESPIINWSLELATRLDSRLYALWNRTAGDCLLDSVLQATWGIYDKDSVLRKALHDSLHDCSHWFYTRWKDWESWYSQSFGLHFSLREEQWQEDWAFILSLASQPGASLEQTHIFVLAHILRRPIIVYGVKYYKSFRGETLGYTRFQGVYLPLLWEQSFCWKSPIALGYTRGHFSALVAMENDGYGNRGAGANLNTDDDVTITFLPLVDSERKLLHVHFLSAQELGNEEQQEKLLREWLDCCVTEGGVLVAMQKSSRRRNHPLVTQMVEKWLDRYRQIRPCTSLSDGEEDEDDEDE
Method in brief: as §1

YOD1 = target: T5, YOD1 (UniProt Q5VVQ6)
T5 sequence (whole entry): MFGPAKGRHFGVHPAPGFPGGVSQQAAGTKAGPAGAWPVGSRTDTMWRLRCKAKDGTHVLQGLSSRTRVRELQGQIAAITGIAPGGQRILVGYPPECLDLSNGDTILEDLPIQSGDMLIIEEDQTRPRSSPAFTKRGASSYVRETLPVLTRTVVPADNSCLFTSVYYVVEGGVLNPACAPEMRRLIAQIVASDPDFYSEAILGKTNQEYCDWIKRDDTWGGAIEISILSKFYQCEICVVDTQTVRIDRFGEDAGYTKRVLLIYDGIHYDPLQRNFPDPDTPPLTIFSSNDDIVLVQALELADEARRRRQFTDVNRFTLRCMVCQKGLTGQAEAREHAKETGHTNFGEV
Method in brief: as §1

Measured: log2 ratio of Biotin-Ahx-Ub-VS probe labelling

USP9X, sequence (Q93008 whole entry, the tested form may be a part): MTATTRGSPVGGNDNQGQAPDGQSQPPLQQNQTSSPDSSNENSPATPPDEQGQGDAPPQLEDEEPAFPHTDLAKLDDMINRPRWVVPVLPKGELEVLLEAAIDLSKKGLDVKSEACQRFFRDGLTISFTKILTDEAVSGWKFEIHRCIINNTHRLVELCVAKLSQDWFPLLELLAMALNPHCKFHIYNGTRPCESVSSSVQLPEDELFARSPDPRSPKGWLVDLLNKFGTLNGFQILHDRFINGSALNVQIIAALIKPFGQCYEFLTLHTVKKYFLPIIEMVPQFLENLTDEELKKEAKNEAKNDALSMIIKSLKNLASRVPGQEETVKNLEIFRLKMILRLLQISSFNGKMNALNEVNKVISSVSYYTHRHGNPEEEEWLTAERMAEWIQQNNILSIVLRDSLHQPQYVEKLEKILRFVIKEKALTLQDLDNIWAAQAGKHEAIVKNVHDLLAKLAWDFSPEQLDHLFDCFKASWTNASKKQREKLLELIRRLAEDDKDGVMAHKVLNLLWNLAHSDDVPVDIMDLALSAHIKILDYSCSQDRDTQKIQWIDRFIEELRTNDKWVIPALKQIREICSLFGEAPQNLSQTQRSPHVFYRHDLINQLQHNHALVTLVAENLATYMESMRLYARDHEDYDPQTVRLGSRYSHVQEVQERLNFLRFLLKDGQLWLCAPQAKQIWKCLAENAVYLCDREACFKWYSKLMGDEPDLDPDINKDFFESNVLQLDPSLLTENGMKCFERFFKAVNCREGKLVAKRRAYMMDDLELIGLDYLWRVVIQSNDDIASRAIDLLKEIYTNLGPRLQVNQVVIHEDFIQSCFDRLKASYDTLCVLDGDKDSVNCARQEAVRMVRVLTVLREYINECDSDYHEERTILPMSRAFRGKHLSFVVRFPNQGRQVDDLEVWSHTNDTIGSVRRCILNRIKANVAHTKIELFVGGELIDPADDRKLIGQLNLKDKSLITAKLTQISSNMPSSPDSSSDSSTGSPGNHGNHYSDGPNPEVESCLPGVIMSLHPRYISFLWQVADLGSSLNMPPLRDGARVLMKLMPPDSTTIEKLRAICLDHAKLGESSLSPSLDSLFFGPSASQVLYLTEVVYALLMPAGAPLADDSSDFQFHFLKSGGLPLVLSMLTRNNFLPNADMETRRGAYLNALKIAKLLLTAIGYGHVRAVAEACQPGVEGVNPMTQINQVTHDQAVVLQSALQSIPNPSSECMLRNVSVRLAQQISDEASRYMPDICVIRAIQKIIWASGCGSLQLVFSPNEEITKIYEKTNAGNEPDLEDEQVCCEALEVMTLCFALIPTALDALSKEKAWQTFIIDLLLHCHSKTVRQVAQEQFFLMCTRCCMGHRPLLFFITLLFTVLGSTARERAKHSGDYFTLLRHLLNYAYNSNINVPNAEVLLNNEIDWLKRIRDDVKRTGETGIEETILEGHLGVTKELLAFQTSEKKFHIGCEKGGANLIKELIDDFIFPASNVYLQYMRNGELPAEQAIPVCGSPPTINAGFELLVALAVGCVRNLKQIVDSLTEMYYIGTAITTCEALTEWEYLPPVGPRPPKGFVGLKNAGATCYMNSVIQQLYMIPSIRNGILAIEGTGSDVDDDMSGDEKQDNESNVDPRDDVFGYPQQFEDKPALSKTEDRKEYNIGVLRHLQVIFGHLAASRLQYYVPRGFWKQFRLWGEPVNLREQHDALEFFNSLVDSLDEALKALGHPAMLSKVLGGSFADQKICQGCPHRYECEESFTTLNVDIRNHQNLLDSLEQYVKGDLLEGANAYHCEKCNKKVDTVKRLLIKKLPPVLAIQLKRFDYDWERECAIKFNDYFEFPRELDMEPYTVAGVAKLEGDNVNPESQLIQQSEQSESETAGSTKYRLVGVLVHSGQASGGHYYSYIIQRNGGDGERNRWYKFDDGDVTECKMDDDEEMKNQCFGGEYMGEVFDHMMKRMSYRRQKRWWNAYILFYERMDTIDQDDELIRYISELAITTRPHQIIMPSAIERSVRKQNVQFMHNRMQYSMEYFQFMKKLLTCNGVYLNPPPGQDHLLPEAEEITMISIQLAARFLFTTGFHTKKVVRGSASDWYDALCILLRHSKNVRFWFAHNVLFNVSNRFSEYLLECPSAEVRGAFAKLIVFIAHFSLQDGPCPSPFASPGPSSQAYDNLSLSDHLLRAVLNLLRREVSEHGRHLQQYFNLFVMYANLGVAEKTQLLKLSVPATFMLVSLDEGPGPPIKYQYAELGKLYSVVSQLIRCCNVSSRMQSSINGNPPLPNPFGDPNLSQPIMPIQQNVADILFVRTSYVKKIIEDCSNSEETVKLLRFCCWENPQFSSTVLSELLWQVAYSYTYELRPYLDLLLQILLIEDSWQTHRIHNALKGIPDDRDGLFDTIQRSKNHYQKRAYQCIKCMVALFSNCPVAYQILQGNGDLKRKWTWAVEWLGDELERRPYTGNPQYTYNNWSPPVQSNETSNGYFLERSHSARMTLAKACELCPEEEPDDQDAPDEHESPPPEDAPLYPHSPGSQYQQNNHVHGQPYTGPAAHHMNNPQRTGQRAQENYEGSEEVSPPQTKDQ
UniProt O00507, sequence (O00507 whole entry): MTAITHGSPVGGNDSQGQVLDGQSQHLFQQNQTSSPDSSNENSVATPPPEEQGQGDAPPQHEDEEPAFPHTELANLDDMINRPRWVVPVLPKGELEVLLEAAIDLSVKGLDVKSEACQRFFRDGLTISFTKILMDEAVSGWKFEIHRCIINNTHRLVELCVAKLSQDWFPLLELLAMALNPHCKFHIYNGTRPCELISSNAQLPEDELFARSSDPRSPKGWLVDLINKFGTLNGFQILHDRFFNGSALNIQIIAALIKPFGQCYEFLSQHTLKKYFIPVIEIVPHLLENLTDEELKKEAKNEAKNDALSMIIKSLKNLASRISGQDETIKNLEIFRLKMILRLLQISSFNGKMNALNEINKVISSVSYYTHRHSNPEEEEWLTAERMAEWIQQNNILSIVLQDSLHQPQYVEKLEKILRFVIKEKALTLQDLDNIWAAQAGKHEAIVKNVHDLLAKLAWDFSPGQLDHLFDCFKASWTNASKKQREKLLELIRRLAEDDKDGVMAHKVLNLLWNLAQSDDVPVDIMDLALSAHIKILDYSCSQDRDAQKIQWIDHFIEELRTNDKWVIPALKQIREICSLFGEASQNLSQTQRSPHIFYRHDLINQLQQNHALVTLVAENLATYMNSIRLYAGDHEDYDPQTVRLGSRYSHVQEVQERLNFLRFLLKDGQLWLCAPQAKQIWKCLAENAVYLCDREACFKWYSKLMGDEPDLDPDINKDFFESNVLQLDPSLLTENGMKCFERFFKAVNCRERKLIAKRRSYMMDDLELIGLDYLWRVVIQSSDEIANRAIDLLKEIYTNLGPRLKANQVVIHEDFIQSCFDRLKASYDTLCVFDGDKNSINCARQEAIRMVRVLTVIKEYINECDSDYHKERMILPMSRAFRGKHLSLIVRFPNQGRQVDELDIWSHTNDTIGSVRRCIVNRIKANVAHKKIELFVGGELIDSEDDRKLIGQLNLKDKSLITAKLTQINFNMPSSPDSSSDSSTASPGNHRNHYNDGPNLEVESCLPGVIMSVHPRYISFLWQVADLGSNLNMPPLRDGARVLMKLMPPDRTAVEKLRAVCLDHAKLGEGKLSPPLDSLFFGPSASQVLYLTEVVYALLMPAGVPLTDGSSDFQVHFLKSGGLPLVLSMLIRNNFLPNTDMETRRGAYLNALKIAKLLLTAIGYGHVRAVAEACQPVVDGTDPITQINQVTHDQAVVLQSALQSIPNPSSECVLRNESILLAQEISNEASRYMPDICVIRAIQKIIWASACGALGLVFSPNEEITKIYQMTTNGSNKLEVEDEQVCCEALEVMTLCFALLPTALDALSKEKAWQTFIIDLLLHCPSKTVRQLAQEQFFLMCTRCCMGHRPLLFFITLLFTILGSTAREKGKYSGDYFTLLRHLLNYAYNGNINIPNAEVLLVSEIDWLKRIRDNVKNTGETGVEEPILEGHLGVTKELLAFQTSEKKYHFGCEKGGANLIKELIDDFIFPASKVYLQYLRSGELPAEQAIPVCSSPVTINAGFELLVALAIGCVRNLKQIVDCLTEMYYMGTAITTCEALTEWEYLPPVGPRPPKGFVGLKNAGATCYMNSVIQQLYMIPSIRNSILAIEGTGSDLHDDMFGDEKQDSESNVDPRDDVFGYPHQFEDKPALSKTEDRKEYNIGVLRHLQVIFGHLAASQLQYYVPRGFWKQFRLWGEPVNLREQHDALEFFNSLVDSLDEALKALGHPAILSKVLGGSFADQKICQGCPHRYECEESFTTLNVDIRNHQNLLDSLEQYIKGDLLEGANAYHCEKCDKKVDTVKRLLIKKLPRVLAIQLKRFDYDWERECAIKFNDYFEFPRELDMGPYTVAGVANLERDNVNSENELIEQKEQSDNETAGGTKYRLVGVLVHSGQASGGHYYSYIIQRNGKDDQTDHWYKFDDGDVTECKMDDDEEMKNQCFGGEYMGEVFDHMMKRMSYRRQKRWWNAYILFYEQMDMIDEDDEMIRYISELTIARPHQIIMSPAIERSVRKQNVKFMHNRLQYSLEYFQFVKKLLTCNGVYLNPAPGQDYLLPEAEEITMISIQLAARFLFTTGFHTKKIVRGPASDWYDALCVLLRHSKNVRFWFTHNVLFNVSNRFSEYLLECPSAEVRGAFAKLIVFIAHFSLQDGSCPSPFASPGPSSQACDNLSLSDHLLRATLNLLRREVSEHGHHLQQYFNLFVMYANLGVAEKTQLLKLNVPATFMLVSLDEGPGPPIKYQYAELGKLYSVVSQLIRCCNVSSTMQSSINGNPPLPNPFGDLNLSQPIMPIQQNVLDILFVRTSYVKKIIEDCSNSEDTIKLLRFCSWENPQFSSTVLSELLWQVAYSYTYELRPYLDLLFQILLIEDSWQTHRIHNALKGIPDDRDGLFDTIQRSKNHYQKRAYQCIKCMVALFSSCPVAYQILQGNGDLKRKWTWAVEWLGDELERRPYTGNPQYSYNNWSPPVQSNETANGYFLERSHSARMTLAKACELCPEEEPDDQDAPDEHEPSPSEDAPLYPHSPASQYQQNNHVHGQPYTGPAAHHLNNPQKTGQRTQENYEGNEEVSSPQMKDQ

O=C(CCl)N1CCC(c2noc3cc(F)ccc23)CC1
active: UniProt Q9UGI0 -1.02
inactive: USP9X -0.201 | UniProt O00487 -0.0622 | UniProt O00507 -0.609 | UniProt P51784 0.00105 | UniProt Q5T2D3 -0.212 | UniProt Q8TE49 -0.807 | UniProt Q9P2H5 -0.0991 | YOD1 -0.0109

Source: the supplement of paper PMC11732987, “Enantioselective OTUD7B fragment discovery through chemoproteomics screening and high-throughput optimisation” (Communications Chemistry, 2025)
